High-throughput results (PubChem)
G9a block: G9a (human) methyltransferase inhibition; 350,000 compounds, 8.8% hits; G9a H3K9 monomethylation, AlphaScreen, 2 h; Q96KQ7; Potency, µM (series often up to 102 µM), inactives show at the top dose activity, negative = inhibition, hits mostly inhibitors; further: on the % scale 0 is the no-effect control and ±100 the full control effect; nearly all actives have a fitted effect of over 75% in size
Target sequence (Q96KQ7 913-1193 limits assumed): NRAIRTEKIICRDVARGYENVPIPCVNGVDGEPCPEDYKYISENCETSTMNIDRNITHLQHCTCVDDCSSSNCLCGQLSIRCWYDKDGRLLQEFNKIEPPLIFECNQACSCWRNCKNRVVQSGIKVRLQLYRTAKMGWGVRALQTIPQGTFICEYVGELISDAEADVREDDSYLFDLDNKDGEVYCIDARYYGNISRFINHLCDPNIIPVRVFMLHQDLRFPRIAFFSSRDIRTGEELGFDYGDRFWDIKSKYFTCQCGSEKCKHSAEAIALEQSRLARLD
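G9a (20 nM) preincubated 15 min RT with compounds, then 500 nM biotinylated H3K9 peptide and 20 uM SAM added; 2 h RT reaction. Monomethyl-H3K9 product detected by AlphaScreen with anti-H3K9me1 antibody, streptavidin donor and anti-rabbit IgG acceptor beads.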
Sfp inh: Sfp phosphopantetheinyl transferase inhibition. Potency, µM, without a hit: largest response in the series, negative = inhibition, actives largely listed as inhibitors. 310,000 compounds, 3.5% hits. Q9F4F7. Biochemical Sfp PPTase activity, qHTS;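 further: the enzyme is Sfp with the accession as filed and its product quenches rhodamine fluorescence; 0% = enzyme reaction without inhibitor and -100% = no enzyme wells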
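Step 1, compound plus 15 nM Sfp-PPTase, 15 min, room temperature. Step 2, add rhodamine-CoA (5 uM) and BHQ-2-YbbR (12.5 uM). Step 3, read 525/598 nm fluorescence at 0 and 30 min.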
BAZ2B inh: blocks human BAZ2B; AlphaScreen BAZ2B-H3K14Ac peptide displacement; Potency, µM (top dose mostly 114 µM), for the others: at the top dose activity change, negative = inhibition, actives largely listed as inhibitors; 360,000 compounds, 4.4% hits; further: on the % scale 0 is the no-effect control and ±100 the full control effect; nearly all actives have a fitted effect of over 60% in size
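Compounds, titrated to a top concentration of 110 uM, were incubated 30 min at room temperature with preformed BAZ2B/acetyl-K14 H3 peptide complex (50 nM each). Proximity signal was measured by AlphaScreen after 20 min with beads.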
L3MBTL1 block: L3MBTL1 (human) inhibition | Q9Y468 | AlphaScreen L3MBTL1–H3K9me1 peptide binding | Potency, µM (doses to about 57.1 µM), inactives show at the highest dose activity, negative = inhibition, usual class: inhibitors | 230,000 compounds, 0.66% hits | AID 485360; further: on the % scale 0 is the no-effect control and ±100 the full control effect; nearly all actives have a fitted effect of over 60% in size
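AlphaScreen proximity signal between nickel-chelate acceptor and streptavidin donor beads (final 10 ug/mL) reports binding of 50 nM L3MBTL1 to 75 nM biotin-H3 K9me1 peptide; complex incubated with compounds 30 min at room temperature; cefsulodin titration as control.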
HP1b chromo inh: blocks HP1-beta chromodomain binding to methylated histone tails; AlphaScreen HP1-beta / biotin-H3K9me3 peptide binding; Potency, µM (doses to about 114 µM), inactives show at the highest dose activity change, negative = inhibition, actives largely listed as inhibitors; 390,000 compounds, 0.56% hits; further: nearly all actives have a fitted effect of over 70% in size
Target sequence (P83916 whole entry, looked up): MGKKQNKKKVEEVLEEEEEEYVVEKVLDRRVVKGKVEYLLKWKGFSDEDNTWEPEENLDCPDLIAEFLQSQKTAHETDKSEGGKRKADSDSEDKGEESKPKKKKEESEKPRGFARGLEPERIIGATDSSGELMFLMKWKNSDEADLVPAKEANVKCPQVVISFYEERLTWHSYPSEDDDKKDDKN
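Compound inhibition of the preformed complex between 50 nM HP1-beta and 50 nM biotinylated H3K9me3 peptide was read by AlphaScreen. Buffer was PBS pH 7.4 with 0.01% Tween-20. Incubations ran 30 min at room temperature, with 10 ug/mL donor/acceptor beads.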
JMJD2A Tudor inh: blocks the human JMJD2A Tudor domain; O75164; AlphaScreen JMJD2A-Tudor / H3K4me3 peptide binding; Potency, µM (top dose mostly 114 µM), without a hit: at the highest dose activity change, negative = inhibition, most hits filed as inhibitors; 390,000 compounds, 4.4% hits; further: on the % scale 0 is the no-effect control and ±100 the full control effect; nearly all actives have a fitted effect of over 50% in size
Numbers without * were called inactive; [ ] = another dose, or the depositor's remark. This is a sample that favours compounds with a hit; in the whole collection about 12% have one here. The call rests on the fitted dose curve; in most records, active means well fitted curve in the direction sought with a large enough effect; inconclusive means small, poorly fitted or top-dose-only effect, or another doubt; inactive means no such curve, though single readings can be large; an effect the other way counts as inactive or inconclusive. Potency means the concentration at half of the fitted maximal effect.

How did CC1CCN(C(c2ccc(F)cc2)c2sc3nc(-c4ccco4)nn3c2O)CC1 (stereo not given) do in these assays?
G9a block: -10%[59 µM]; BAZ2B inh: -25%; HP1b chromo inh: 16%; JMJD2A Tudor inh: -19%

Results for COc1ccc(NC(=O)Cn2c(SCc3c(F)cccc3Cl)nc3ccncc32)cc1OC ?
G9a block: inconclusive; BAZ2B inh: 2%; HP1b chromo inh: 13%; JMJD2A Tudor inh: inconclusive

How did CCCCc1ccc(NC(=O)CSc2nc3ccccc3nc2N2CCOCC2)cc1 do in these assays?
G9a block: 6%[59 µM]; BAZ2B inh: 14%; HP1b chromo inh: 58%; JMJD2A Tudor inh: 6%

Results for C=C(C)COc1ccc2c(CC)cc(=O)oc2c1 ?
G9a block: 145%; Sfp inh: 56µM*; BAZ2B inh: 71%; L3MBTL1 block: 35%; HP1b chromo inh: 36%; JMJD2A Tudor inh: 20µM*

What do the screens show for `O=C(c1ccc(F)cc1)N1CCN(c2ccc([N+](=O)[O-])c(N3CCCCC3)c2)CC1`?
G9a block: 28µM*; Sfp inh: 1%; BAZ2B inh: inconclusive; L3MBTL1 block: -8%; HP1b chromo inh: -16%; JMJD2A Tudor inh: inconclusive

What do the screens show for `Cc1ccc(OCCNC(=O)CNC(=O)Cc2cccc3ccccc23)cc1`?
HP1b chromo inh: 17%[57 µM]; JMJD2A Tudor inh: -2%[57.1 µM]

How did NC(=O)[C@@H]1CCCNc2c(I)cc([N+](=O)[O-])cc2C(=O)N[C@@H](CCC(=O)O)C(=O)N[C@@H](CO)C(=O)N1 do in these assays?
G9a block: 35µM*; Sfp inh: 10%; BAZ2B inh: -5%; L3MBTL1 block: 10%; HP1b chromo inh: 39%; JMJD2A Tudor inh: -6%

How did Cc1cccc(-n2cc(CN(C)Cc3nccn3C)c(-c3cccc(F)c3)n2)c1 do in these assays?
G9a block: 16µM*; Sfp inh: 1%; BAZ2B inh: inconclusive; L3MBTL1 block: -12%; HP1b chromo inh: inconclusive; JMJD2A Tudor inh: 40µM*

How did O=C1CCCC2=C1C(c1ccc(O)c(O)c1)Nc1ccc3ccccc3c12 (stereo not given) do in these assays?
HP1b chromo inh: inconclusive; JMJD2A Tudor inh: 28µM*

What do the screens show for `COc1cccc(CN2CCNC(=O)C2CC(=O)NCc2cn3ccccc3n2)c1OC` (stereo not given)?
G9a block: inconclusive; Sfp inh: -2%; BAZ2B inh: -18%; L3MBTL1 block: -1%; HP1b chromo inh: 25%; JMJD2A Tudor inh: -3%

What do the screens show for `Cc1cccc2cc(CN(Cc3cccnc3)C(=S)NCCCN(C)C)c(=O)[nH]c12`?
G9a block: inconclusive; Sfp inh: 2%; BAZ2B inh: inconclusive; L3MBTL1 block: -24%; HP1b chromo inh: -2%; JMJD2A Tudor inh: 13µM*

How did CC1(NC(=O)CC[N+](C)(C)CCO)CS(=O)(=O)CC1S(=O)(=O)[O-] (stereo not given) do in these assays?
G9a block: inconclusive; Sfp inh: -8%; BAZ2B inh: 50µM*; L3MBTL1 block: 13µM*

What do the screens show for `CN1CCN(C(=S)C(=O)Nc2ccccc2)CC1`?
G9a block: 36%[12.7 µM]; Sfp inh: 50µM*; BAZ2B inh: 5%; L3MBTL1 block: -13%; HP1b chromo inh: 23%; JMJD2A Tudor inh: -14%

How did COc1ccc(N2CCN(C(=O)c3cc(-c4cc(OC)ccc4OC)nc4ccccc34)CC2)cc1 do in these assays?
G9a block: 25µM*; Sfp inh: -1%; BAZ2B inh: 11µM*; HP1b chromo inh: inconclusive; JMJD2A Tudor inh: 35µM*

What do the screens show for `CCSc1oc(-c2ccccc2)nc1S(=O)(=O)c1ccccc1`?
G9a block: inconclusive; Sfp inh: -19%; BAZ2B inh: 5%; HP1b chromo inh: 67%; JMJD2A Tudor inh: 14%

What do the screens show for `COc1cccc(/C=C2\SC(=S)N(CCCC(=O)N3CCCCC3)C2=O)c1`?
G9a block: 25µM*; Sfp inh: -16%; BAZ2B inh: 11µM*; HP1b chromo inh: inconclusive; JMJD2A Tudor inh: 40µM*

Results for COc1ccc(-n2c(Cc3cccn3C)nnc2SCC(=O)Nc2cc(Cl)ccc2OC)cc1 ?
G9a block: 40µM*; Sfp inh: -7%; BAZ2B inh: inconclusive; L3MBTL1 block: -12%; HP1b chromo inh: -23%; JMJD2A Tudor inh: inconclusive

How did CCCCCCc1c(C[C@H](N)C(=O)O)o[nH]c1=O do in these assays?
Sfp inh: -18%

How did O=S(=O)(c1ccccc1Cl)N1CCN(c2nc(-c3ccccc3)nc3ccccc23)CC1 do in these assays?
HP1b chromo inh: 23%; JMJD2A Tudor inh: -6%

What do the screens show for `CC(=O)c1ccc(OCCCC(=O)n2nnc3ccccc32)cc1`?
G9a block: -12%[59 µM]; Sfp inh: -5%; BAZ2B inh: -1%; L3MBTL1 block: 10%; HP1b chromo inh: -15%; JMJD2A Tudor inh: 79µM*

How did O=C1COc2ccc(C(=O)CSc3ccccc3C(=O)O)cc2N1 do in these assays?
Sfp inh: -13%; BAZ2B inh: 0%; L3MBTL1 block: 18%; HP1b chromo inh: 40%; JMJD2A Tudor inh: -9%

Results for COc1ccc(C(=O)CSc2nnc(CNc3ccc(F)cc3)o2)cc1 ?
G9a block: -2%[59 µM]; Sfp inh: 15%; BAZ2B inh: -11%; HP1b chromo inh: 22%; JMJD2A Tudor inh: -12%

Results for COc1ccc(N2CCN(CC(O)COCCOc3ccc(Br)cc3)CC2)cc1 (stereo not given) ?
G9a block: 10µM*; Sfp inh: -11%; BAZ2B inh: 45µM*; L3MBTL1 block: inconclusive; HP1b chromo inh: 10%; JMJD2A Tudor inh: -20%

Results for Cc1ccc(NC(=O)CN2C(=O)CCc3ccccc32)cc1C ?
G9a block: -37%[59 µM]; BAZ2B inh: 79µM*; HP1b chromo inh: -19%; JMJD2A Tudor inh: inconclusive

What do the screens show for `O=C(CCCCC(=O)NCc1cccs1)NCc1cccs1`?
G9a block: -2%; Sfp inh: 12%; BAZ2B inh: -4%; L3MBTL1 block: 3%; HP1b chromo inh: 34%; JMJD2A Tudor inh: 3%

How did O=C1c2ccccc2C(=O)N1c1ccc2ccccc2n1 do in these assays?
JMJD2A Tudor inh: -12%

What do the screens show for `COc1ccccc1CNS(=O)(=O)c1ccc2c(c1)NC(=O)C(C)C(=O)N2` (stereo not given)?
G9a block: 4%[59 µM]; BAZ2B inh: 3%; HP1b chromo inh: 22%; JMJD2A Tudor inh: -20%

Results for CC1CCc2[nH]c3ccc(C(=O)N4CCCC(C(F)(F)F)C4)cc3c2C1 (stereo not given) ?
G9a block: 35µM*; BAZ2B inh: 32µM*; L3MBTL1 block: -16%; HP1b chromo inh: -4%; JMJD2A Tudor inh: inconclusive
